Laboratory results taken from PubChem BioAssay AID1259324 (C. David Weaver Laboratory, Vanderbilt University, 2017).
The whole screen tested about 34,000 compounds, of which fewer than 10 were called active.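 Rule for the calls: active = primary screen hit, no activity in plain HEK293 cells, and in GIRK2-only cells above 5% efficacy rising with concentration; inactive = the rest, including fluorescent compounds.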 Not all results are given here.

What follows are compounds tested against G protein-activated inward rectifier potassium channel 2 (Homo sapiens) (UniProt P48051) (assay: activators of NPY4-receptor-primed GIRK2 channels, summary, cell-based, HEK293, thallium flux (AID 1259324)). Conditions: HEK293 GIRK2/NPY4 cells, thallium flux fluorescence.
Sequence of G protein-activated inward rectifier potassium channel 2 (Homo sapiens) (P48051 whole entry, looked up): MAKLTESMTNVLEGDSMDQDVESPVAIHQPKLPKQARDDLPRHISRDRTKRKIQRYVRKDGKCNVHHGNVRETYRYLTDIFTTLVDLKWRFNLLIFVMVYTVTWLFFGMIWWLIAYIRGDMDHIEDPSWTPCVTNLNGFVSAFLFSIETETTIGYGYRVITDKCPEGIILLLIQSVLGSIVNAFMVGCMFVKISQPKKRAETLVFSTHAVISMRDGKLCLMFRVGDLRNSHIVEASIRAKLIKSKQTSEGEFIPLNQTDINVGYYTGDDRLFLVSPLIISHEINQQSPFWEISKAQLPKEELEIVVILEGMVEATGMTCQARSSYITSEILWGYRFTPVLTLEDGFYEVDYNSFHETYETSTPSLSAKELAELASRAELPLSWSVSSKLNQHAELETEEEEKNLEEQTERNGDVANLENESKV

outcome, inactive:
CON(C)C(=O)C1CN(C(=O)c2cccs2)C1, COc1cn(CC(=O)Nc2ccc3c(c2)OCO3)c(CSc2ncccn2)cc1=O, CCOC(=O)C1CCN(C(=O)c2csc(Nc3ccccc3)n2)CC1, COc1ccc(CC(=O)NCCOc2ccc(F)cc2)cc1OC, CCOc1ccc2nc(NC(=O)c3ccc(S(=O)(=O)N(C)C)o3)sc2c1, O=c1[nH]c(SCc2nc(-c3cccc(C(F)(F)F)c3)no2)nc2ccsc12, COc1cc(N2CCN(S(C)(=O)=O)CC2)nc(OC)n1, CCC(CO)NC(=O)C(=O)Nc1c2c(nn1-c1ccccc1)CS(=O)(=O)C2 (stereo not given), CN1CCN(C(CNS(=O)(=O)c2ccc(C(C)(C)C)cc2)c2cccn2C)CC1 (stereo not given), COc1cccc(-n2nnnc2SCC(=O)Nc2ccccc2Cl)c1, COc1ccc(Cc2nnc(Nc3cc(C)ccc3C)[nH]c2=O)cc1, Cc1cc(=O)n(CC(=O)Nc2ccncc2)cn1, CCCCOc1ccc(C(=O)Nc2ccc3c(c2)CCC(=O)N3CCC)cc1, COc1cccc(C(=O)NCC2COC3(CCCCC3)O2)c1OC (stereo not given), NC(=O)C1CCN(c2oc(-c3ccco3)nc2S(=O)(=O)c2ccc(Cl)cc2)CC1, Cc1nnc(NC(=O)CCn2cnc3c(cnn3-c3ccc(F)cc3)c2=O)s1, O=C(NCC(=O)N1CCOC(c2ccccc2)C1)C(=O)NCc1ccccc1Cl (stereo not given), O=C(NCCc1ccc(F)cc1)c1cc(=O)c(OCc2ccccc2)co1 inactive; active, NC(=O)C1Cc2ccccc2N1C(=O)Nc1ccc2c(c1)OCO2 (stereo not given), CCc1nnc(NC(=O)c2nnn(-c3ccc(Cl)cc3)c2C)s1, COc1ccc(NC(=O)C2CCCCC2)cc1N1CCCCC1=O, COCCNC(=O)c1ccc(Oc2c(C)oc3cc(OC)ccc3c2=O)cc1, CN(C(=O)c1cccc(F)c1)C1(C)CCS(=O)(=O)C1 (stereo not given), Cc1cn2c3c(=O)n(C)c(=O)n(C)c3nc2n1CC(=O)c1ccc(Cl)cc1, Cc1cccc(NC(=O)c2ccc3nn(CC(=O)Nc4ccc(C)c(F)c4)c(=O)n3c2)c1, Cc1cccc(CC(=O)NCC2(c3cccs3)CCCC2)c1, CS(=O)(=O)N1CCC(CNC(=O)c2ccc(F)c(F)c2)CC1, O=C(NCCCN1CCCC1=O)C(=O)Nc1c2c(nn1-c1cccc(Cl)c1)CSC2, COc1ccc(S(=O)(=O)NCC(c2ccc(C)cc2)N2CCN(C)CC2)cc1OC (stereo not given), Cc1nc(-c2cccs2)c(CCC(=O)N(C)C2CCS(=O)(=O)C2)s1 (stereo not given), CNc1nn(CC(=O)Nc2ccc(C(C)=O)cc2)c(N)c1-c1nc(-c2ccc(C)cc2)no1, Cc1cc(-c2nnc(NC(=O)c3cccc(Oc4ccccc4)c3)o2)n(C)n1 inactive; active, COCC(C)(O)CNC(=O)Cc1cccc(C)c1 (stereo not given), CN1CCOc2ccc(NC(=O)C3(c4ccc(F)cc4)CC3)cc2C1=O, O=c1oc(-c2ccncc2)nc2c(Cl)cccc12, O=C(Cn1nc(C2CC2)c2cnn(-c3ccc(F)cc3)c2c1=O)N1CCOCC1, COC(=O)c1ccc(C(=O)NCCCC(=O)Nc2cccc3cccnc23)cc1, CN(C)C(=O)C(NC(=O)OC(C)(C)C)c1ccccc1Cl (stereo not given), CC(C)S(=O)(=O)c1ccc(CC(=O)NCc2n[nH]c(=O)c3ccccc23)cc1, O=C(c1ccc(N2CCCC2)nn1)N1CCN(C(=O)c2ccco2)CC1, O=C(c1ccc2c(c1)OCO2)N(Cc1ccsc1)Cc1ccccn1, CSc1nnc(CNC(=O)C23CC4CC(CC(C4)C2)C3)n1-c1ccccc1, Cc1ccc(S(=O)(=O)NCCNc2ccc(Nc3cccc(C)n3)nn2)c(C)c1, O=c1c2cn[nH]c2nc(SCc2nc(-c3ccccc3)no2)n1-c1ccccc1, O=C(Cc1cccc2ccccc12)NCCOc1ccc2c(c1)OCO2, Cc1cc(C)c2sc(N3CCN(C(=O)C4CCCN(S(C)(=O)=O)C4)CC3)nc2c1 (stereo not given), COc1cccc(C(=O)Nc2ccc(N3CCCC3=O)c(OC)c2)c1, Cc1ccc(NC(=S)NC(=O)c2ccc(F)cc2)nc1, Cc1cc(C)n(S(=O)(=O)c2cccc(S(C)(=O)=O)c2)n1, COc1ccc(-c2cc3c(=O)n(Cc4nc(-c5ccc(OC)cc5OC)no4)ccn3n2)cc1, CSc1ccccc1C(=O)Nc1nnc(-c2cc(C)nn2C)o1, Cn1c(=O)c2c(nc3n(CC(=O)O)c(-c4ccccc4)cn23)n(C)c1=O, COc1nn(C)cc1-c1nnc(SCC(=O)N2CCCc3ccccc32)n1C, Cc1cccc(CS(=O)(=O)NCC2(O)CCc3ccccc32)c1 (stereo not given), COC(=O)c1ccc(NC(=O)Cn2c(=O)n(C(C)C)c(=O)c3nscc32)cc1, NS(=O)(=O)c1ccc(NC(=O)c2ccc(=O)n(Cc3ccc(F)cc3)c2)cc1, CCOC(=O)Cc1csc(NC(=O)c2nc(-c3cnccn3)no2)n1, Cc1cccc(Nc2ccc(N3CCN(S(=O)(=O)c4cccs4)CC3)nn2)n1, COCCNC(=O)CCn1cnc2c(cnn2C(C)(C)C)c1=O, O=S(=O)(NCC#CCN1CCc2ccccc2C1)c1c(F)cccc1F, Cc1ccc(-c2ccc(=O)n(CCCC(=O)Nc3ccc(S(N)(=O)=O)cc3)n2)cc1, COc1cc(OC)cc(C(=O)N2CCc3cc(S(=O)(=O)NC4CCCC4)ccc32)c1, Cn1cccc1C(CNS(=O)(=O)c1ccc(F)cc1)N1CCOCC1 (stereo not given), Cn1cccc(C(=O)N2CCC(c3nnc(-c4ccco4)s3)CC2)c1=O, O=C(NCC1(c2cccs2)CCOCC1)Nc1cccc(C(F)(F)F)c1, CC(=O)c1ccc(S(=O)(=O)N2CCC(c3nnc(C4CC4)o3)CC2)cc1, COc1ccc(Cl)cc1N1CC(c2nc(-c3ccccc3C)no2)CC1=O (stereo not given), O=C(C1CC=CCC1)N1CCN(CCn2ccnc2)CC1 (stereo not given), COc1ccc(NC(=O)Cn2cc(OC)c(=O)cc2CSc2nccc(C)n2)cc1, Cc1cc(C(=O)Nc2nc(-c3cccs3)cs2)on1 inactive; active, CCOc1ccc2ccccc2c1C(=O)N1CCN(c2ncnc3c2nnn3C)CC1, O=C(Cc1ccc(-c2ccccc2)cc1)NCC1CCN(Cc2ccco2)CC1, COc1ccccc1CCNC(=O)Cc1csc(NC(=O)C2CCC(=O)N2)n1 (stereo not given), CCOc1ccc(-c2cc(=O)n(CC(=O)Nc3ccccc3F)cn2)cc1, COC(=O)c1c2c(nc3c1c(-c1ccccc1)nn3C1CCS(=O)(=O)C1)CCC2 (stereo not given), O=C(NCCC1=CCCCC1)C(=O)NCc1nc(-c2ccccc2)no1, Cc1cccc(NC(=O)c2cc(-c3ccco3)nc3c2c(C)nn3C2CCS(=O)(=O)C2)c1 (stereo not given), CCOc1ccc(NC(=O)NCCCn2nc(-c3ccncc3)ccc2=O)cc1 inactive; active, COc1ccc(CCNC(=O)Nc2cc(N3CCCS3(=O)=O)ccc2C)cc1, COc1ccc(Cl)cc1C(=O)NCCNc1cc(-n2ccnc2C)ncn1, COc1ccc(NC(=O)N2CCN(c3cc(OC)nc(OC)n3)CC2)cc1, O=C(CCCS(=O)(=O)c1ccccc1)Nc1nc2c(F)cccc2s1, COc1ccc(C)cc1S(=O)(=O)NCC(c1ccc(F)cc1)N1CCN(C)CC1 (stereo not given), O=C(NCC(O)c1ccc(C(F)(F)F)cc1)C1(c2cccs2)CCCC1 (stereo not given), CCOC(=O)N1CCN(C(c2ccccc2F)c2sc3nc(CC)nn3c2O)CC1 (stereo not given), Cc1ccc(-n2ccnc2N2CCN(C(=O)c3cccs3)CC2)cc1, Cc1c(C(=O)NCc2ccccc2Cl)nnn1-c1ccc(F)cc1, O=C(c1cccs1)N1CCc2ccc(NS(=O)(=O)Cc3cccc(Cl)c3)cc21, COc1ccccc1C1(CNC(=O)Cc2ccc(F)cc2)CCOCC1, CC(C)(C)C(=O)N1CCc2ccc(NS(=O)(=O)c3ccc(Cl)s3)cc21, Cn1c(=O)c2cc(C(=O)NC3CCCCCC3)sc2n(C)c1=O, O=C(Cc1cc(-c2ccc(F)cc2)on1)N1CCc2ccccc21, COc1coc(C(=O)Nc2ccc(C(N)=O)cc2)cc1=O, CCC(=O)Nc1ccc(SCC(=O)NCC2CCCO2)nn1 (stereo not given), O=C(C1CCCCC1)N(CCN1CCOCC1)c1nc2c(Cl)cccc2s1
